Source: PubChem (National Center for Advancing Translational Sciences (NCATS))
Pf growth 96h: P. falciparum growth inhibition at 96 hour, primary screen for plastid delayed-death inhibitors | P. falciparum luciferase reporter growth, 96 h | Potency, µM (doses to about 28.7 µM), for inactives: at the highest dose activity change, negative = inhibition, most hits filed as inhibitors | 6.9% of 320,000 active; further: potency means the concentration at half of the fitted maximal effect; on the % scale 0 is the no-effect control and ±100 the full control effect
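Readout is luminescence from an integrated firefly luciferase in P. falciparum. Red cells, 2% hematocrit and 0.05% parasitemia final, were cultured with compound through two parasite generations (96 hours) at 37 C, 5% CO2.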
NS1 function inh: influenza NS1 inhibition; Potency, µM (series often up to 46.1 µM), for the others: at the top dose activity, positive = more growth; 0.4% of 270,000 active; calls by dose curve; further: potency means the concentration at half of the fitted maximal effect; actives are rising curves; nearly all actives have a fitted effect of over 50% in size
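Read-out: OD600 growth recovery of NS1-expressing budding yeast. Cells grown overnight at 30C in -URA glucose medium, washed, resuspended and diluted 1:100 in 2% galactose assay medium, pH 6.0. Same strain lacking NS1 served as positive control.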
Shiga inhibitor: Shiga toxin inhibition. Vero cells, Shiga toxin protein synthesis inhibition reporter. inhibition, % at 38.7 µM. 9.2% of 290,000 active. AID 2315; in the data active means inhibition mostly above about 28%, no sharp cut-off; inactive means mostly below about 43%; further: 0% is about no effect
CHX counter: counter-screen hit for Shiga toxin inhibitors, cycloheximide; max response, %; 12% of 300,000 active; cell reporter, cycloheximide protein synthesis inhibition counterscreen; in the data active means max response mostly above about 13%, no sharp cut-off; inactive means mostly below about 14%; further: read at 38.3 µM for the half of the compounds with a filed dose; 0% is about no effect
Pf growth 48h: inhibits P. falciparum growth in the first generation, 48 h; AID 504832; 5.9% of 310,000 active; Potency, µM (top dose mostly 28.7 µM), inactives show at the top dose activity change, negative = inhibition, most hits filed as inhibitors; P. falciparum luciferase growth in erythrocytes, 48 h; further: potency means the concentration at half of the fitted maximal effect; on the % scale 0 is the no-effect control and ±100 the full control effect
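Cell-based growth assay: transgenic P. falciparum expressing firefly luciferase, cultured in red cells within RPMI 1640 containing 0.5% w/v Albumax, 24 mM bicarbonate and gentamycin. A drop in luciferase activity indicates inhibition.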
Starred values were filed as active, the others as inactive; [ ] = remark or other dose. Most compounds without a hit are left out; they make up all but 21% or so of the library. Unless noted, the call rests on the fitted dose curve; in most records, active means well fitted inhibition curve with a large enough effect; inconclusive means small, poorly fitted or top-dose-only effect, or another doubt; inactive means no such curve, though single readings can be large or run the other way.

`COc1ccc(NS(=O)(=O)c2cc(NC(=O)c3cnc(C)cn3)ccc2N2CCCC2)cc1` gave Pf growth 96h inconclusive, NS1 function inh 9%, Shiga inhibitor 2, CHX counter -1 and Pf growth 48h inconclusive.
COC(=O)c1sccc1NC(=O)CSc1nnnn1-c1ccccc1C was read as Pf growth 96h inconclusive, NS1 function inh -6%, Shiga inhibitor -4 and CHX counter 1.
`O=C(Nc1sc2c(c1-c1nc3ccccc3[nH]1)CCCC2)C1CCCC1` gave Pf growth 96h 13µM*, NS1 function inh 12%, Shiga inhibitor 17, CHX counter 21* and Pf growth 48h 12µM*.
Screening CSc1ccc(/C=C(\C(=O)O)c2ccc(S(=O)(=O)N3CCCC3)s2)cc1 returned Pf growth 96h inconclusive and Pf growth 48h -22%.
For O=C(CCC1CCCN(C(=O)c2ccsc2)C1)NCc1ccc(F)c(F)c1 (stereo unspecified) the results were Pf growth 96h inconclusive, NS1 function inh -28%, Shiga inhibitor 16, CHX counter 10 and Pf growth 48h 14%.
For CCCOc1ccc(C(=O)N2CCCc3ccccc32)cc1 the results were NS1 function inh -95%, Shiga inhibitor 19, CHX counter 15* and Pf growth 48h inconclusive.
`CCOC(=O)CCCCC(=O)c1[nH]c(=O)[nH]c1CSc1nnc2c3cc(Br)ccc3n(C)c2n1` gave Pf growth 96h 43%, Shiga inhibitor 3, CHX counter -2 and Pf growth 48h 10µM*.
Screening CC1=N/C(=C/c2ccco2)C(=O)O1 returned Pf growth 96h 14%, Shiga inhibitor -19, CHX counter -4 and Pf growth 48h 5%.
Screening COc1ccc(OC)c(Nc2cc(C(=O)NCCCN3CCOCC3)c3ccccc3n2)c1 returned NS1 function inh -12%, Shiga inhibitor -10, CHX counter -1 and Pf growth 48h inconclusive.
For CCOC(=O)C(=O)N1CCN(c2nc(-c3ccc(Cl)cc3)cs2)CC1 the results were Pf growth 96h 4.7µM*, NS1 function inh -48%, CHX counter -4 and Pf growth 48h 13%.
Screening Cc1cc(=O)oc2cc(OCC(=O)N3c4ccccc4CC3C)ccc12 (stereo unspecified) returned Pf growth 96h inconclusive, NS1 function inh -16%, Shiga inhibitor -3, CHX counter -1 and Pf growth 48h inconclusive.
For COc1ccc(/C=C2\NC(=S)N(CC3CCCO3)C2=O)c(OC)c1 (stereo unspecified) the results were Pf growth 96h 13%, NS1 function inh -10%, Shiga inhibitor 34, CHX counter 23* and Pf growth 48h 12%.
For Cc1ccccc1NC(=O)c1onc2c1CCCC2 the results were Pf growth 96h 363%, NS1 function inh -8%, Shiga inhibitor 123*, CHX counter 49* and Pf growth 48h 19%.
`Nc1ncnc2nn([C@H]3O[C@@H](CO)[C@@H](O)[C@H]3O)nc12` gave NS1 function inh -1%.
Screening CC(=O)c1ccccc1NC(=O)COC(=O)Cc1cccc(C(F)(F)F)c1 returned Pf growth 96h -21% and Pf growth 48h -15%.
`Nc1c(C(=O)Nc2ccc(F)cc2)sc2nc(-c3ccco3)ccc12` gave Pf growth 96h -15%, NS1 function inh -48%, Shiga inhibitor 67, CHX counter 32* and Pf growth 48h -20%.
`N#CC(=C1CCCC1)c1nc(-c2ccccc2O)cs1` gave Pf growth 96h 41%, NS1 function inh 2%, Shiga inhibitor 106*, CHX counter 54* and Pf growth 48h -30%.
Cc1ccc(NC(=O)C(=O)NCc2ccc(/C=C(/C#N)C(=O)NCc3cccnc3)o2)cc1C was read as Pf growth 96h 7%, NS1 function inh 4%, Shiga inhibitor -11, CHX counter -4 and Pf growth 48h 5%.
`CCn1c(C)nc2cc(C(=O)N/N=C/c3ccccc3)ccc21` gave Pf growth 96h 159%, NS1 function inh 2%, Shiga inhibitor 94*, CHX counter 34* and Pf growth 48h 204%.
`O=C(COc1cccc(C(F)(F)F)c1)NNC(=O)Cc1ccc(S(=O)(=O)N2CCOCC2)s1` gave Pf growth 96h inconclusive and Pf growth 48h 13µM*.
Screening COc1ccc(CNC(=O)C2CC(=O)N(c3ccc(OCC(=O)N4C(C)CCCC4C)cc3)C2)cc1 (stereo unspecified) returned NS1 function inh -10%, Shiga inhibitor 26, CHX counter -1 and Pf growth 48h inconclusive.
c1ccc2c(N3CCNCC3)nsc2c1 was read as Pf growth 96h -23%, NS1 function inh 0%, Shiga inhibitor 8, CHX counter 16* and Pf growth 48h 13µM*.
For Cc1c(C(=O)NC(=S)Nc2ccccc2N2CCCC2)cccc1[N+](=O)[O-] the results were Pf growth 96h inconclusive, NS1 function inh 23%, Shiga inhibitor -13, CHX counter 1 and Pf growth 48h 15µM*.
Cc1ccccc1NC(=O)c1ccc(-n2cncn2)nc1 was read as Pf growth 96h 40%, NS1 function inh 1%, Shiga inhibitor -4, CHX counter 2 and Pf growth 48h 31%.
`COc1cc(-c2cc(N3C(=O)Nc4ccccc4N3O)n[nH]2)cc(OC)c1OC` gave Pf growth 96h 32%, NS1 function inh inconclusive, Shiga inhibitor -8, CHX counter -2 and Pf growth 48h -9%.
`CN(C(=O)CCl)C1CCCc2ccccc21` (stereo unspecified) gave Pf growth 96h inconclusive, NS1 function inh -2%, Shiga inhibitor -4, CHX counter -4 and Pf growth 48h inconclusive.
`Cc1cccc(N2CCN(C(=O)CCC(=O)N3CC(C)Oc4ccc(C)cc43)CC2C)c1` (stereo unspecified) gave Pf growth 96h -1%, NS1 function inh 13%, Shiga inhibitor 4, CHX counter -2 and Pf growth 48h 13µM*.
`Cc1cccc2c1NC(=O)/C2=C\C(=O)c1cccs1` gave Pf growth 96h -25%, NS1 function inh -45%, Shiga inhibitor -7 and CHX counter 15*.
Screening CC1(C(=O)O)CCC(C(=O)Nc2ccccc2O)C1(C)C (stereo unspecified) returned Pf growth 96h 12µM*, NS1 function inh -4%, Shiga inhibitor -22 and CHX counter -7.
Screening COc1cccc(-c2ccc(SCC(=O)NC3CCCCC3)nn2)c1 returned Pf growth 96h 2%, NS1 function inh -3%, Shiga inhibitor 14, CHX counter 20* and Pf growth 48h 2%.
Screening Cc1ccc(NC(=S)N2CCCC2)cc1Cl returned Pf growth 96h 14%, NS1 function inh -4%, Shiga inhibitor 18, CHX counter 16 and Pf growth 48h 1%.
Screening O[C@@H]1[C@@H](O)C=C2CCN3Cc4cc5c(cc4[C@H]1C23)OCO5 (stereo partly specified) returned Pf growth 96h 0.29µM* and Pf growth 48h 0.33µM*.
Screening Cc1cccc(NC(=O)c2ccc(COc3ccc4ccccc4c3)o2)n1 returned Pf growth 96h 185%, NS1 function inh 0%, Shiga inhibitor 11, CHX counter 14 and Pf growth 48h -3%.
